Rows were chosen to be rich in hits. Some 4.5% of all compounds tested hit in one or more screens of this group.
ssDAF-12 act – S. stercoralis DAF-12 activation, primary screen; activation, % at 6.8 µM; AID 652126; hit rate 1% among 370,000; HEK293 ssDAF-12/GRIP1 lit1-tk-luc reporter, luminescence; % of 3 µM dafachronic acid response;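 active = activation above the mean over all tested compounds plus 3 SD, cut at about 0.9% in these data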;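 note: 0% = DMSO-only wells and 100% = 3 µM delta7-dafachronic acid wells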
hgDAF12 agonist – activates the H. glycines DAF-12 receptor ligand-binding domain; HEK293 GAL4-hgDAF12 UAS-luciferase reporter, agonist luminescence; normalized to butyrate control; activation, % at 6.8 µM; AID 687014; hit rate 1.8% among 370,000;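 active = activation above a cutoff set at the mean of all screened compounds plus 3 SD, cut at about 10% in these data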;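 note: 0% = DMSO wells and 100% = sodium butyrate wells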
DAX1 inh-1 – inhibitors of DAX1 repression of SF-1 activated StAR promoter. HEK293T StAR-luciferase reporter, SF-1/DAX-1 repression relief. inhibition, % at 6.8 µM. hit rate 1.1% among 370,000. AID 652010;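 active = inhibition above the mean over all tested compounds plus 3 SD, cut at about 3.6% in these data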;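 note: 0% = DAX-1 cells with DMSO and 100% = cells lacking DAX-1 with DMSO; higher inhibition means more luminescence from relief of DAX-1 repression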
DAX1 inh-2 – inhibitors of human orphan nuclear receptor DAX1 (NR0B1); inhibition, % at 6.75 µM; hit rate 0.99% among 340,000; HEK293 Gal4-DAX1 luciferase reporter, luminescence; P51843;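 active = inhibition above the mean over all tested compounds plus 3 SD, cut at about 4.2% in these data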;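 note: 0% = DAX1-transfected cells with DMSO and 100% = empty-vector control cells with DMSO; inhibition shows as a rise in luminescence from relieved DAX1 repression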
Target sequence (P51843 207-470 limits assumed): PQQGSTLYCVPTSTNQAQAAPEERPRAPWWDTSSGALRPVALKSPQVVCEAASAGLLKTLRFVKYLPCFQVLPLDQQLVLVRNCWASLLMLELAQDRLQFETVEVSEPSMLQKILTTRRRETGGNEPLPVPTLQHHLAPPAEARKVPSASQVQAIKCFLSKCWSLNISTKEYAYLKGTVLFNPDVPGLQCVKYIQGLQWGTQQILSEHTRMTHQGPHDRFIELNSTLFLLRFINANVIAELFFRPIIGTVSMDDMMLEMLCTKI
hcDAF-12 act – activators of H. contortus DAF-12 nuclear receptor. HEK293 hcDAF-12 lit1-tk-luc reporter, luminescence; 0% DMSO, 100% Δ7-dafachronic acid. activation, % at 6.8 µM. hit rate 1.4% among 370,000;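 active = activation above the mean of all tested compounds plus 3 SD, cut at about 5.5% in these data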;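 note: 100% = response to 3 µM Δ7-dafachronic acid high control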
FXN GAA850 act – increases GAA850 frataxin promoter reporter activity; HEK293 lucGAA850 FXN promoter luciferase reporter, 24 h; percent of 10 µM SAHA response; hit rate 0.56% among 360,000; activation, % at 6 µM; AID 540364;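 active = activation above the average of all compounds screened plus 3 SD, cutoff fixed separately per campaign, cut at about 7.5% in these data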;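 note: 0% = DMSO wells and 100% = 10 µM SAHA wells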
GAA30 FXN cntr – counter-screen for GAA850 frataxin promoter activators: GAA30 promoter activation; shares compounds with FXN GAA850 act; HEK293 lucGAA30 FXN promoter luciferase, 24 h; DMSO = 0%, 5 µM ipriflavone = 100%; activation, % at 6 µM; hit rate 66% among 1,900;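 active = mean activation above the mean of solvent-only control wells plus 3 SD, cut at about 22% in these data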;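 note: counterscreen of GAA850 promoter hits where activity marks nonselective or luminescence artifacts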
GAA850 confirm – confirmation of GAA850 frataxin (FXN) promoter activators | shares compounds with FXN GAA850 act | HEK293 lucGAA850 FXN promoter luciferase reporter, 24 h; 100% = activation by SAHA | activation, % at 6 µM | hit rate 86% among 1,900 | AID 588351;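 active = mean activation above a set limit taken from the primary screen, cut at about 8% in these data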;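 note: 0% = DMSO wells and 100% = 10 µM SAHA wells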
Numbers without * were called inactive; · = not tested or not shown.

SMILES	ssDAF-12 act	hgDAF12 agonist	DAX1 inh-1	DAX1 inh-2	hcDAF-12 act	FXN GAA850 act	GAA30 FXN cntr	GAA850 confirm
COc1ccc2[nH]c(C(=O)N3CCC(Cc4ccccc4)CC3)cc2c1	·	·	·	-1	·	2	·	·
COc1cccc(CC2(CO)CCN(CC3=CC[C@H]4C[C@@H]3C4(C)C)CC2)c1	-1	2	0	2	-1	-2	·	·
COc1ccc(-c2ccc(=O)n(Cc3c(F)cccc3Cl)n2)cc1	-2	-2	-1	0	-4	8.0*	43*	22*
Cc1cc(NC(=O)c2coc(=O)c(Br)c2)ccc1C(C)C	0	0	0	·	-1	8.4*	89*	50*
COC(=O)[C@@]12C[C@@H](CC(=O)NCc3ccc(C)o3)C(=O)N(Cc3ccc4c(c3)OCO4)C1=CCC(C)(C)C2	-2	0	0	·	-3	·	·	·
COC(=O)c1sccc1NC(=O)Nc1ccc(OC)c(OC)c1	0	0	0	1	-1	-2	·	·
COC(=O)c1ccc(Cn2ccc3ccc(-c4ccc5ccn(C(=O)c6ccc(C)cc6)c5c4)cc32)cc1	0	-2	0	·	3	·	·	·
Clc1ccccc1OCc1nnc(-c2ccccc2Br)o1	0	10	1	1	2	3	·	·
NC(Cc1ccc(C(F)(F)F)cc1)c1csc(NC(=O)Nc2ccccc2Cc2ccccc2)n1 (stereo unspecified)	1	5	-1	·	1	15*	20	15*
CCCCCN1CCCCC(NC(=O)c2cccc(F)c2)C1=O (stereo unspecified)	-1	3	0	·	-1	·	·	·
CN(C)c1nc(N)nc(CSc2nc3cc(Cl)ccc3o2)n1	-1	0	2	0	-1	8.3*	48*	27*
CCCCOCCCNC(=O)C[C@H]1C[C@@]2(C(=O)OC)C(=C[C@H](C3CCCC3)O[C@@H]2C)N(Cc2ccco2)C1=O	-1	0	0	·	0	·	·	·
COc1ccc(-c2[nH]c3ccccc3c2SCCNC(=O)c2ccccc2)cc1	-2	-3	-1	0	-1	22*	2	5
O=[N+]([O-])c1ccc(N/N=C\c2cccnc2)nc1	-2	1	0	-1	1	0	·	·
O=S1(=O)c2ccc(Br)cc2OC[C@@H](Cc2ccccc2)N1Cc1cn(Cc2ccc(F)cc2)nn1	-1	1	-1	·	-2	·	·	·
NC(=O)C1CC(=O)N(c2ccc(OCc3ccc(Cl)cc3)cc2)C1 (stereo unspecified)	1	12*	3	1	3	8.3*	74*	25*
c1cncc(-c2nc3ccccc3s2)c1	-1	5	1	0	2	7.7*	86*	28*
COC(=O)/C(=C1/Oc2cc(C)oc(=O)c2S1)C(F)(F)F	0	-2	0	1	1	13*	17	24*
Cc1nnc(NC(=O)C2CC(=O)N(Cc3ccccc3)C2)s1 (stereo unspecified)	-1	2	2	0	-2	2	·	·
COC(=O)c1c(-c2ccccc2)csc1NC1=NS(=O)(=O)c2ccccc21	0	10	3.8*	2	2	8.9*	125*	43*
COc1ccc(-c2cc(C(F)(F)F)nc(S(=O)(=O)CCCC(=O)Nc3cccnc3Cl)n2)cc1OC	-1	0	2	-2	0	8.7*	54*	52*
CC[C@@]1(C(=O)OC)N[C@H](CN(C)C(=O)Nc2ccccc2)[C@@H]2C(=O)N(Cc3ccccc3)C(=O)[C@@H]21	-1	-1	-1	1	2	12*	16	7
COc1ccc(/C=C2/N=C3CCCCCN3C2=O)cc1OC	-1	-1	0	-1	-1	3	·	·
O=C(CCc1ccccc1-c1ccccc1CCNC(=O)c1c(F)cccc1F)NCc1ccccc1	-1	-6	-1	·	-3	·	·	·
CC(=O)N1CCN(c2ccc(NC(=O)c3ccc4ccccc4c3)cc2)CC1	-2	-1	0	-1	-2	2	·	·
COc1cc(NC(=S)NC(=O)c2cccs2)ccc1NC(=O)C(C)C	-1	1	0	-1	0	2	·	·
COc1ccc(NC(=O)COc2ccc(/C=N/n3c(C)nnc3C)cc2OC)cc1	-1	0	-1	-1	-1	8.0*	37*	12*
CC(OC(=O)Cn1[nH]c(=O)c2ccccc2c1=O)C(=O)Nc1ccccc1[N+](=O)[O-] (stereo unspecified)	0	-1	0	3	0	-2	·	·
